G9a block: blocks human histone lysine methyltransferase G9a | Q96KQ7 | G9a H3K9 monomethylation, AlphaScreen, 2 h | Potency, µM (highest dose often 102 µM), inactives show at the top dose activity, negative = inhibition, hits mostly inhibitors | 8.8% of 350,000 active | AID 504332; also: % is scaled to controls: 0 for no effect and ±100 for the full control effect; nearly all actives have a fitted effect of over 75% in size
Target sequence (Q96KQ7 913-1193 limits assumed): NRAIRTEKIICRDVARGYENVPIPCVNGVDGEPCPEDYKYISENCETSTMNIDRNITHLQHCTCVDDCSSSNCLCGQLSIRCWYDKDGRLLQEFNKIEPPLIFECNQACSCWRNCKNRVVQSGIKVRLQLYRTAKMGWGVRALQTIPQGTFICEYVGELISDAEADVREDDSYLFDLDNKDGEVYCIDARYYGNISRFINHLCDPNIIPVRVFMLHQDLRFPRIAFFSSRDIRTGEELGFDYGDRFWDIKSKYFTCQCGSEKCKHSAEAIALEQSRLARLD
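Using a bead-based AlphaScreen, monomethylated H3K9 product from 2 h room-temperature reactions (G9a 20 nM, peptide 500 nM, SAM 20 uM) was detected with 0.5 ug/mL rabbit anti-H3K9me1 antibody.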
Sfp inh: blocks B. subtilis Sfp PPTase activity; Biochemical Sfp PPTase activity, qHTS; Potency, µM, for the others: largest response in the series, negative = inhibition, most hits filed as inhibitors; 3.5% of 310,000 active;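 also: the enzyme is Sfp with the accession as filed and its product quenches rhodamine fluorescence; 0% = enzyme reaction without inhibitor and -100% = no enzyme wells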
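Fluorescence-quenching assay: 15 nM Sfp-PPTase preincubated 15 min at room temperature with compound, then 5 uM rhodamine-CoA and 12.5 uM BHQ-2-labelled YbbR peptide added. Fluorescence (ex 525/em 598 nm) read at start and after 30 min; difference gives rate.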
HP1b chromo inh: inhibitors of HP1-beta chromodomain binding to methylated histone tails; AlphaScreen HP1-beta / biotin-H3K9me3 peptide binding; Potency, µM (titrated, usually from 114 µM), for inactives: at the top dose activity change, negative = inhibition, actives largely listed as inhibitors; 0.56% of 390,000 active; also: nearly all actives have a fitted effect of over 70% in size
Target sequence (P83916 whole entry, looked up): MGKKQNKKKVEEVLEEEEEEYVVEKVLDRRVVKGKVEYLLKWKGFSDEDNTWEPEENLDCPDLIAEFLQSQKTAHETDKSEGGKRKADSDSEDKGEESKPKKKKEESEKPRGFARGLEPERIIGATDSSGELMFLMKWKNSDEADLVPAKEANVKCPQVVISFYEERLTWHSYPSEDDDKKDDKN
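Compound inhibition of the preformed complex between 50 nM HP1-beta and 50 nM biotinylated H3K9me3 peptide was read by AlphaScreen. Buffer was PBS pH 7.4 with 0.01% Tween-20. Incubations ran 30 min at room temperature, with 10 ug/mL donor/acceptor beads.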
JMJD2A Tudor: JMJD2A Tudor domain (human) inhibition | O75164 | AlphaScreen JMJD2A-Tudor / H3K4me3 peptide binding | AID 504339 | 4.4% of 390,000 active | Potency, µM (highest dose often 114 µM), for inactives: top-dose activity change, negative = inhibition, actives largely listed as inhibitors; also: % is scaled to controls: 0 for no effect and ±100 for the full control effect; nearly all actives have a fitted effect of over 50% in size
BAZ2B block: BAZ2B (human) inhibition. AlphaScreen BAZ2B-H3K14Ac peptide displacement. 4.4% of 360,000 active. Q9UIF8. Potency, µM (series often up to 114 µM), inactives show top-dose activity change, negative = inhibition, actives largely listed as inhibitors; also: % is scaled to controls: 0 for no effect and ±100 for the full control effect; nearly all actives have a fitted effect of over 60% in size
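Complex of BAZ2B and biotin-H3K14Ac (50 nM apiece) forms over 30 min at RT, then faces library compounds up to 110 uM for another 30 min; AlphaScreen beads added, 20 min dark incubation, luminescence read.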
L3MBTL1 inh: inhibitors of human L3MBTL1. AID 485360. 0.66% of 230,000 active. Potency, µM (titrated, usually from 57.1 µM), for inactives: top-dose activity, negative = inhibition, most hits filed as inhibitors. Q9Y468. AlphaScreen L3MBTL1–H3K9me1 peptide binding; also: % is scaled to controls: 0 for no effect and ±100 for the full control effect; nearly all actives have a fitted effect of over 60% in size
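AlphaScreen proximity signal between nickel-chelate acceptor and streptavidin donor beads (final 10 ug/mL) reports binding of 50 nM L3MBTL1 to 75 nM biotin-H3 K9me1 peptide; complex incubated with compounds 30 min at room temperature; cefsulodin titration as control.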
* = called active by the depositor; u = inconclusive; x = no result given; [ ] = another dose, or the depositor's remark. Only some compounds are listed: those with a hit (about 12% of all), similar ones and a draw of the others. Calls follow the shape of the dose curve; as a rule, active = well fitted curve in the direction sought with a large enough effect; inconclusive = small, poorly fitted or top-dose-only effect, or another doubt; inactive = no such curve, though single readings can be large; an effect the other way counts as inactive or inconclusive. Potency is read from the fitted curve at half-maximal effect.

SMILES	G9a block	Sfp inh	HP1b chromo inh	JMJD2A Tudor	BAZ2B block	L3MBTL1 inh
C[C@H](NC(=O)c1nc[nH]c1C(=O)NCCCCCNC(=O)OC(C)(C)C)C(=O)OCc1ccccc1	7%[12.7 µM]	8%	58%	-22%	-5%	u
CC(=O)Nc1ccc(C)c([N+](=O)[O-])c1	-3%	17%	11%	4%	6%	9%
C[C@@]12CCc3occc3[C@H]1CC[C@@]13C[C@@H](CC[C@H]12)[C@@](O)(CO)C3	x	23%	x	x	x	x
COC(=O)c1cnc(NNS(=O)(=O)c2ccc(Cl)cc2)nc1C(F)(F)F	35µM*	-2%	-14%	-6%	-5%	-1%
CCOc1cc(N2CCOCC2)c(OCC)cc1NC(=O)CSc1ccccc1C(=O)O	7.9µM*	x	13%	-33%	79µM*	-6%
O=C(c1cccc(NS(=O)(=O)c2ccc(F)c(F)c2)c1)N1CCN(C(c2ccccc2)c2ccccc2)CC1	50µM*	-3%	15%	-34%[57.1 µM]	-5%	-13%
Cc1cccc(NC(=O)C(C)SCc2nc3sc(C)c(C)c3c(=O)[nH]2)n1 (centres undefined)	45µM*	-19%	33%	-24%	-20%	x
COc1ccc(CNc2ncnc3nc[nH]c23)cc1	x	x	56%	-11%	x	x
COc1cccc(CN2CCNC(=O)C2CC(=O)NC2CCOCC2)c1OC (centres undefined)	45µM*	-5%	38%	-2%	19%	x
O=C(CSc1ccc2nnc(-c3ccncc3)n2n1)Nc1nccs1	50µM*	-14%	32%	-11%	x	x
COc1ccc(C2Nc3ccccc3C(=O)N2CCc2ccccc2)cc1COc1ccc(NC(C)=O)cc1 (centres undefined)	x	x	x	-30%	x	x
COc1cccc(OCCn2cccc2/C=C2/C(=N)N3OC(C)=CC3=NC2=O)c1	18µM*	11%	-2%	-10%	u	x
O=C1CC(Sc2cccs2)C(=O)N1c1ccccc1 (centres undefined)	x	-29%	34%	1%	-1%	6%
CCOc1c(Cl)cc(CNc2ccc3[nH]c(=O)[nH]c3c2)cc1OC	3.5µM*	x	-13%	u	-31%	x
Cc1ccc(Nc2cc(C)c(O)c(C)c2)cc1	25µM*	u	50µM*	40µM*	7.1µM*	u
COc1cccc(C2c3c(ncn(-c4cccc(F)c4)c3=N)Oc3ccc4ccccc4c32)c1 (centres undefined)	x	x	x	50µM*	x	x
Cc1cccc(OCC(=O)N(Cc2ccc(C(C)(C)C)cc2)Cc2ccco2)c1	34%[59 µM]	x	86%	7%	29%	x
NCCCCC(=O)O	-18%[59 µM]	-15%	18%	-9%	5%	5%
O=C(NC(=S)Nc1cccc(NC(=S)NC(=O)c2ccccc2)c1)c1ccccc1	x	x	-11%	-26%	x	x
Cc1cc(C)cc(NC(=O)C2CCN(S(=O)(=O)c3c(C)noc3/C=C/c3ccco3)CC2)c1	1%[59 µM]	x	27%	-22%	x	x
CCOc1cc(C2C(C#N)=C(N)Oc3n[nH]c(-c4ccncc4)c32)cc([N+](=O)[O-])c1O (centres undefined)	-23%	79µM*	13%	-27%	x	x
CCn1c(CNC(=O)Cc2ccc(OC)cc2)nnc1SCCOc1ccccc1	3%	6%	27%	-9%	2%	x
COc1cccc(CNC(=O)c2ccc(CN3CC(=O)N4CCCCC4C3=O)cc2)c1 (centres undefined)	-19%[59 µM]	x	-6%	-7%	0%	x
CCCC1=NN2C(=N)/C(=C\c3cc(C)n(Cc4ccccc4)c3C)C(=O)N=C2S1	5%	-18%	50%	-24%	-2%	1%
CCOc1ccccc1Nc1nnc(SCC(=O)NC(Cc2c[nH]c3ccccc23)C(=O)O)s1 (centres undefined)	40µM*	8%	-9%	-29%	-31%	-9%
CC(C)c1nc2ccc(Br)cn2c1NC1CCCC1	45µM*	1%	42%	-8%	u	u
CCCCSc1nc2c([nH]1)c(=S)n(C)c(=O)n2C	x	x	6%	-17%	x	x
O=C(NCc1ccco1)c1ccc(-c2ccccc2Cl)o1	56µM*	-14%	-5%	-16%	u	-15%
CC(C)n1cc(/C=N/Nc2ccc(C(=O)O)cc2)c2ccccc21	45µM*	-9%	1%	-31%	-35%	x

Screening results: PubChem, National Center for Advancing Translational Sciences (NCATS)
